Reference: PubChem BioAssay (NCATS)
Records with an inconclusive call do not appear. Unmarked numbers belong to inactive results. Activity calls are given as the source filed them. Calls follow the shape of the dose curve; as a rule, active = well fitted cell-killing curve with a large enough effect; inconclusive = small, poorly fitted or top-dose-only effect, or effect the other way; inactive = no such curve, though single readings can be large or run the other way.

Experiment: Quantitative High-Throughput drug screen in 47 multiple myeloma cell lines against the NCATS MIPE library collection: AMO1_DSMZ cell viability assay (AID 1918927; also: nearly all actives have a fitted effect of over 30% in size)
Conditions: AMO1 myeloma cells viability, CellTiter-Glo ATP luminescence, 48 h; series mostly up to 45.8 µM; viability, % of DMSO: at the top concentration
Description: PI: Beverly A. Mock Ph.D.
Laboratory of Cancer Biology and Genetics,
Center for Cancer Research, National Cancer Institute,
National Institute of Health, Bethesda, Maryland
Drug resistance and disease progression are common in multiple myeloma (MM) patients, underscoring the need for new therapeutic combinations. […] We hypothesized that effective combinations would reduce MYC expression and enhance p16 activity. […] These preclinical data identify potentially useful drug combinations for evaluation in drug-resistant MM and reveal potential mechanisms of combined drug sensitivity.
Described herein is the primary MIPE qHTS used to cherrypick compounds. Validated compounds were then further tested for potential synergistic activiy.
[1] Peat TJ, Gaikwad SM, Dubois W, Gyabaah-Kessie N, Zhang S, Gorjifard S, Phyo Z, Andres M, Hughitt VK, Simpson RM, Miller MA, Girvin AT, Taylor A, Williams D, D'Antonio N, Zhang Y, Rajagopalan A, Flietner E, Wilson K, Zhang X, Shinn P, Klumpp-Thomas C, McKnight C, Itkin Z, Chen L, Kazandijian D, Zhang J, Michalowski AM, Simmons JK, Keats J, Thomas CJ, Mock BA. Drug combinations identified by high-throughput screening promote cell cycle transition and upregulate Smad pathways in myeloma. Cancer Lett. 2023 Aug 1;568:216284. doi: 10.1016/j.canlet.2023.216284. Epub 2023 Jun 24. PMID: 37356470; PMCID: PMC10408729.
SEQUENCE No. (e.g., 1, 2, 3, etc.); […] (e.g., Cells, Incubation, Reagent, etc.); VALUE and DESCRIPTION.
1; Cells; 5 uL; white, solid bottom 1536-well Greiner assay plate.
2; Compounds; 23 nL; Kalypsis pin tool (Wako USA) equipped with a 1536-well pin head to transfer to the assay plates.
3; Incubation; 48 hours; 37C incubation.
4; Reagent;5uL; CellTiter Glo (Promega).
5; Detector; 425V; Luminescence; Viewlux PerkinElmer.
NOTES (numbers refer to Sequence numbers above)
1. The cell-based screening methods employed in this study were like those previously published. Briefly, the corresponding myeloma cell lines were screened in 1,536-well plates with 500 cells, 5-uL per well for inhibition of cell viability (assessed by measuring ATP levels with CellTiterGlo).
2. NCATS MIPE 4.0 library of approved and investigational drugs were added using the Kalypsis pin tool. Wells treated with DMSO only for 100% viability and media only wells for 0% viability were used as controls.
3. The assay plates were covered and incubated for 48 hours in a 37C, 5% CO2 incubator with controlled humidity.
4. After 48 hours, CellTilter-GloTM luminescent substrate mix (Promega) reagent was added to the assay plate and plates we incubated for 5 min at room temperature.
5. Signal was measured as median relative luminescence units on a ViewLux (PerkinElmer) multiplate reader.
[1] Heske CM, Davis MI, Baumgart JT, Wilson K, Gormally MV, Chen L, Zhang X, Ceribelli M, Duveau DY, Guha R, Ferrer M, Arnaldez FI, Ji J, Tran HL, Zhang Y, Mendoza A, Helman LJ, Thomas CJ. Matrix Screen Identifies Synergistic Combination of PARP Inhibitors and Nicotinamide Phosphoribosyltransferase (NAMPT) Inhibitors in Ewing Sarcoma. Clin Cancer Res. 2017 Dec 1;23(23):7301-7311. doi: 10.1158/1078-0432.CCR-17-1121. Epub 2017 Sep 12. PMID: 28899971; PMCID: PMC6636827.
Potency is read from the fitted curve at half-maximal effect.

SMILES | viability, % of DMSO [%] | Potency
CCCCS(=N)(=O)CCC(N)C(=O)O (stereo not given) | 117 | –
Nc1[nH]c(=O)ncc1F | – | 4.69 µM (active)
Nc1ccc(S(=O)(=O)Nc2ccccn2)cc1 | 107 | –
CC(C)(C#N)c1cc(Cn2cncn2)cc(C(C)(C)C#N)c1 | 104 | –
CCCCc1oc2ccc(NS(C)(=O)=O)cc2c1C(=O)c1ccc(OCCCN(CCCC)CCCC)cc1 | – | 9.35 µM (active)
CCOC(=O)[C@H](CCc1ccccc1)N[C@H]1CS[C@H](c2cccs2)CN(CC(=O)O)C1=O | – | 1.32 µM (active)
CC(=O)[C@H]1CC[C@H]2[C@@H]3CCC4=CC(=O)CC[C@]4(C)[C@H]3CC[C@]12C | 128 | –
CCN1CCCC1CNC(=O)c1cc(S(N)(=O)=O)ccc1OC (stereo not given) | 119 | –
Cn1c(=O)c2c(ncn2CC(O)CO)n(C)c1=O (stereo not given) | 109 | –
CN1CCN(c2c(F)cc3c(=O)c(C(=O)O)cn4c3c2OCN4C)CC1 | 140 | –
CCOC(=O)[C@H](CCc1ccccc1)N[C@H]1CCc2ccccc2N(CC(=O)O)C1=O | – | 7.43 µM (active)
COc1cc2nc(N3CCCN(C)CC3)nc(NC3CCN(Cc4ccccc4)CC3)c2cc1OC | – | 7.43 µM (active)
COc1cc(NS(=O)(=O)c2ccc(N)cc2)nc(OC)n1 | 106 | –
CS(=O)(=O)c1ccc([C@@H](O)[C@@H](CO)NC(=O)C(Cl)Cl)cc1 | 98.2 | –
Cc1cccc(Nc2ccncc2S(=O)(=O)NC(=O)NC(C)C)c1 | 98.7 | –
CC(C)(Sc1cc(C(C)(C)C)c(O)c(C(C)(C)C)c1)Sc1cc(C(C)(C)C)c(O)c(C(C)(C)C)c1 | 108 | –
Cc1ccc(S(=O)(=O)N[C@@H](Cc2ccccc2)C(=O)CCl)cc1 | – | 13.2 µM (active)
Cc1noc(NS(=O)(=O)c2ccc(N)cc2)c1C | 118 | –
Cc1onc(-c2ccccc2Cl)c1C(=O)N[C@@H]1C(=O)N2[C@@H]1SC(C)(C)[C@@H]2C(=O)O | 115 | –
Cn1nnc2c(C(N)=O)ncn2c1=O | 97.5 | –

SMILES | viability, % of DMSO [%] | Potency
CNCC[C@H](Oc1cccc2ccccc12)c1cccs1 | – | 26.4 µM (active)
CCOCC(O)COc1ccc(NC(=O)CC[S+](C)C)cc1 (stereo not given) | 94 | –
O=C(N[C@H](CO)[C@H](O)c1ccc([N+](=O)[O-])cc1)C(Cl)Cl | 135 | –
CCOC(=O)c1ccc(C#Cc2ccc3c(c2)C(C)(C)CCS3)nc1 | 92 | –
CNS(=O)(=O)Cc1ccc2[nH]cc(CCN(C)C)c2c1 | 77.9 | –
CC[C@H](C)C(=O)O[C@H]1C[C@@H](C)C=C2C=C[C@H](C)[C@H](CC[C@@H]3C[C@@H](O)CC(=O)O3)[C@H]21 | 106 | –
COc1cc2ncnc(Nc3cccc(Cl)c3)c2cc1OC | – | 23.5 µM (active)
CC(C)(C)C(=O)OCOP(=O)(COCCn1cnc2c(N)ncnc21)OCOC(=O)C(C)(C)C | – | 0.105 µM (active)
CC(=O)Oc1ccccc1C(=O)Nc1ncc([N+](=O)[O-])s1 | – | 13.6 µM (active)
CN(C)CCc1c[nH]c2ccc(CS(=O)(=O)N3CCCC3)cc12 | 99.4 | –
O=C(O)c1ccc(-n2nc(-c3ccccc3O)nc2-c2ccccc2O)cc1 | – | 29.6 µM (active)
NC1(c2ccc(-c3nc4ccn5c(=O)[nH]nc5c4cc3-c3ccccc3)cc2)CCC1 | – | 3.72 µM (active)
CC1=C(C(=O)O)N2C(=O)[C@@H](NC(=O)C(N)c3ccccc3)[C@H]2SC1 (stereo not given in full) | 134 | –
CC[C@H](NC(C)C)[C@H](O)c1ccc(O)c2[nH]c(=O)ccc12 | 135 | –
OC(Cn1cncn1)(Cn1cncn1)c1ccc(F)cc1F | – | 0.0418 µM (active)
COc1ncnc(NS(=O)(=O)c2ccc(N)cc2)c1OC | 115 | –
O=C(O)c1cc(=O)[nH]c(=O)[nH]1 | 132 | –
NCCCC(O)(P(=O)(O)O)P(=O)(O)O | 115 | –
O=C(O)c1cccnc1 | 121 | –
CCn1cc(C(=O)O)c(=O)c2cc(F)c(N3CCNCC3)cc21 | 139 | –
